# Test results from PubChem BioAssay (EPA / NIEHS).
# Calls of active or inactive are those of the source. How the source made its calls: active means hit-call score of the fitted dose curve at least 0.9, where 1 is the maximum; inactive means score below 0.9.
# Read-out: Interleukin-8 (IL8), CXCL8 (gene 3576)
# Experiment: BSK_LPS_IL8: BioMAP Diversity Plus: LPS Assay for Interleukin-8 (IL8) Biomarker Activity (AID 2283078)
# Conditions: primary human HUVEC with PBMC; actives raise or lower the signal
# Method: BSK_LPS is a cell-based, multiplexed-readout assay that uses umbilical vein endothelium and peripheral blood mononuclear cells, a human vascular primary cell co-culture, with measurements taken at 24 hours after chemical dosing in a 96-well plate.BSK_LPS_IL8 is an assay component measured in the BSK_LPS assay. It measures IL-8 antibody related to regulation of gene expression using ELISA technology.Data from the assay component BSK_LPS_IL8 was analyzed into 1 assay endpoint. This assay endpoint, BSK_LPS_IL8, was analyzed with bidirectional fitting relative to DMSO as the negative control and baseline of activity. Using a type of binding reporter, gain or loss-of-signal activity can be used to understand changes in the signaling as they relate to the gene CXCL8. Furthermore, this assay endpoint can be referred to as a primary readout, because this assay has produced multiple assay endpoints where this one serves a signaling function. To generalize the intended target to other relatable targets, this assay endpoint is annotated to the cytokine intended target family, where the subfamily is interleukins.
# The levels of cell surface (or secreted, indicated by the prefix "s") biomarker endpoints were measured by ELISA. Overt cytotoxicity to cells in confluent adherent cultures (all systems other than the BT system) was assessed by measuring total protein levels using sulforhodamine B (SRB) staining in parallel cultures at the time of biomarker measurements, indicated as SRB endpoints. For proliferation assays for adherent cell types, individual cell types are cultured at sub-confluence and relative cell numbers quantified by SRB staining at time points optimized for each system (48 h: 3C and CASM3C systems; 72 h: BT and HDF3CGF systems; 96 h: SAg system). SRB was performed by staining cells with 0.1% SRB after fixation with 10% TCA and reading wells at 560 nm.Viability and proliferation of PBMC (T cells) was quantified by Alamar Blue reduction for the SAg and BT systems. For PBMC viability (referred to as PBMC Cytotoxicity within the assay endpoint names), cells were plated (75,000/well in a 96-well plate) and then chemical samples added for 1 h before addition of activators, SEB and TSST-1 (20 ng/mL final concentration each). Cells were incubated for 90 h. Then, Alamar Blue (20 uL/well) (Invitrogen, Cat DAL1100) was added for 6 h, and the plates were read with a fluorescence microplate reader at 546/580 nm (excitation/emission). For PBMC proliferation, cells were plated and activated as above but incubated for only 16 h prior to addition of Alamar Blue. Plates were read after 6 h.
Structure (SMILES),outcome,AC50
CNC(C)=O,inactive,–
OC[C@H]1O[C@@](CO)(O[C@H]2O[C@H](CO)[C@@H](O)[C@H](O)[C@H]2O)[C@@H](O)[C@@H]1O,inactive,–
OC(O)(C(F)C(O)(O)C(F)(F)F)C(F)(F)F,inactive,–
CCCCCCCCCCCCCCCCOS(=O)(=O)O,inactive,–
O=C(NO)C1(NS(=O)(=O)c2ccc(Oc3ccc(F)cc3)cc2)CCOCC1,inactive,–
CC(=O)c1ccccc1,inactive,–
Cc1nc(-c2ccccn2)ncc1C(=O)Nn1cc(C)c2cc(F)ccc21,inactive,–
FC(F)(F)COC(OCC(F)(F)F)OCC(F)(F)F,inactive,–
CCCCCCOC(=O)CC(CC(=O)OCCCCCC)(OC(=O)CCC)C(=O)OCCCCCC,inactive,–
CCCCN1C(=O)[C@@H]([C@H](O)C2CCCCC2)NC(=O)C12CCN(Cc1ccc(Oc3ccc(C(=O)O)cc3)cc1)CC2,inactive,–
O=C1CN(N=Cc2ccc([N+](=O)[O-])o2)C(=O)N1,inactive,–
NC(=O)N(O)[C@@H]1COc2cc(OCc3ccccc3)ccc21,inactive,–
O=C(O)c1cccc(C[C@@H]2COc3ccc(OCc4nc5cc(F)ccc5s4)cc3[C@@H]2O)c1,inactive,–
OCC(CO)(CO)CO,inactive,–
OCCNCCO,inactive,–
COc1cc2c(c(OC)c1OC)-c1ccc(OC)c(=O)cc1[C@@H](NC(C)=O)CC2,inactive,–
CCOC(N)=O,inactive,–
Nc1ccn([C@@H]2O[C@H](CO)[C@@H](O)[C@@H]2O)c(=O)n1,inactive,–
CC(C)C(=O)Nc1ccc([N+](=O)[O-])c(C(F)(F)F)c1,inactive,–
C=CCc1cc(S(=O)(=O)c2ccc(O)c(CC=C)c2)ccc1O,–,16.2 µM (active)

Structure (SMILES),outcome,AC50
c1ccc2ncccc2c1,inactive,–
NCC(F)(F)C(F)(F)C(F)(F)C(F)(F)F,inactive,–
NC(=O)NN=Cc1ccc([N+](=O)[O-])o1,inactive,–
CCc1cccc(CC)c1N,inactive,–
CC[C@H](C)C(=O)O[C@H]1C[C@H](O)C=C2C=C[C@H](C)[C@H](CC[C@@H](O)C[C@@H](O)CC(=O)O)[C@H]21,inactive,–
Cc1nccn1-c1ccc(Sc2cccc(C3(C(N)=O)CCOCC3)c2)cc1,inactive,–
CCCCCCCC1CCC(=O)O1 (stereo not given),inactive,–
O=C(O)c1cccc(C(=O)O)c1,inactive,–
NNC(=O)c1ccncc1,inactive,–
CCN(CC)C(=S)SSC(=S)N(CC)CC,–,29.7 µM (active)
CCCC(CCC)C(=O)O,inactive,–
O=S(=O)(O)c1ccc(N=Nc2c(O)ccc3cc(S(=O)(=O)O)ccc23)cc1,inactive,–
CCOc1ccc2[nH]cc(C(=O)NCc3ccccc3)c(=O)c2n1,inactive,–
CCc1ccc(O)c(C(C)(C)C)c1,inactive,–
OC[C@H]1O[C@@H]2O[C@H]3[C@H](O)[C@@H](O)[C@@H](O[C@H]4[C@H](O)[C@@H](O)[C@@H](O[C@H]5[C@H](O)[C@@H](O)[C@@H](O[C@H]6[C@H](O)[C@@H](O)[C@@H](O[C@H]7[C@H](O)[C@@H](O)[C@@H](O[C@H]1[C@H](O)[C@H]2O)O[C@@H]7CO)O[C@@H]6CO)O[C@@H]5CO)O[C@@H]4CO)O[C@@H]3CO,inactive,–
CCCCCCCCCCCCCCO,–,34 µM (active)
OC(Cn1cncn1)(Cn1cncn1)c1ccc(F)cc1F,inactive,–
CCCCCCCCN(C)C,inactive,–
OCc1c[nH]c2ccccc12,inactive,–
CCCOc1ccc(S(=O)(=O)N2CCN(CC)CC2)cc1-c1nc2c(CC)n(Cc3ccccn3)nc2c(=O)[nH]1,inactive,–
